# Source: PubChem BioAssay (several laboratories)
# In the library only some 2.6% were active in any assay of this set; here they are far more common.
# NOD2 RIPK2 PPI = blocks binding of human NOD2 to RIPK2 | O43353 | inhibition, % at 4.98 µM | CHO BLA complementation NOD2-RIPK2, CCF4 ratio | 0.38% of 360,000 active; in the data active = inhibition above about 21%;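 note: 0% = vehicle only and 100% = reference blocker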
# Granule exo inh = blocks lytic granule exocytosis | AID 651702 | TALL-104 LAMP-1 surface exposure, flow cytometry; cells stimulated with thapsigargin and PMA | inhibition, % at 10 µM | 0.66% of 360,000 active;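 active = inhibition above about 55%, limit read from the data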
# TLR4-MyD88 BLA = inhibitors of human TLR4-MyD88 binding | HeLa CL3-4 TLR4/MyD88 BLA complementation, FRET ratio | inhibition, % at 8.4 µM | 0.18% of 200,000 active | AID 861; in the data active = inhibition above about 25%;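 note: 0% = vehicle and 100% = reference inhibitor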
# ABHD5-PLIN5 inh = ABHD5-PLIN5 protein interaction inhibition | 0.78% of 360,000 active | Split G. princeps luciferase complementation, luminescence, 4 h | AID 602281 | Q00G26+Q8WTS1 | inhibition, % at 4 µM;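 active = inhibition above the mean inhibition across every tested compound plus 3 SD, cut at about 22% in these data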;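 note: 0% = DMSO only wells and the 100% control is not disclosed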
# TLR9-MyD88 block = TLR9-MyD88 interaction inhibition. 0.21% of 340,000 active. inhibition, % at 4.98 µM. Q9NR96+Q99836. CHO BLA complementation TLR9-MyD88, CCF4 FRET ratio;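 active = inhibition above the mean over all tested compounds plus 3 SD, cut at about 21% in these data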;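 note: 0% = DMSO only wells and 100% = clavulanate BLA inhibitor control wells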
# PRMT1 FP inh = PRMT1 (human) inhibition, primary screen | inhibition, % at 2.79 µM | recombinant PRMT1, activity-based probe fluorescence polarization | 1.3% of 370,000 active | Q99873;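 active = inhibition above about 21% made by adding two undisclosed values, limit read from the data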
# ABHD5-PLIN5 conf = ABHD5-PLIN5 interaction inhibition, confirmed | biochemical ABHD5-PLIN5 interaction, luminescence | inhibition, % at 4 µM | 67% of 2,200 active | AID 651612 | shares compounds with ABHD5-PLIN5 inh; in the data active = inhibition above about 23%;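 note: 0% = DMSO vehicle wells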
# HNF4 split-luc = counter-screen for ABHD5-PLIN5 inhibitors: HNF4 split-luciferase; HNF4 dimerization, luminescence, biochemical; shares compounds with ABHD5-PLIN5 inh; 77% of 2,200 active; inhibition, % at 4 µM;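 active = mean inhibition across replicate wells exceeding the computed hit threshold, cut at about 13% in these data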;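 note: light from luciferase halves that rejoin when HNF4 fusion proteins dimerize; 0% = DMSO only wells and the 100% control is not given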
# Numbers without * were called inactive; nt = not tested or not shown.
SMILES,NOD2 RIPK2 PPI,Granule exo inh,TLR4-MyD88 BLA,ABHD5-PLIN5 inh,TLR9-MyD88 block,PRMT1 FP inh,ABHD5-PLIN5 conf,HNF4 split-luc
CC[n+]1c(/C=C/c2ccc(N(C)C)cc2)ccc2ccccc21,-2,-4,1,29*,-5,1,27*,28*
CCOc1cc(C=C(C(=O)OC)C(=O)OC)ccc1OCc1ccc([N+](=O)[O-])cc1,21,2,-3,66*,1,2,96*,90*
CN(C)c1ccc(C=c2c3cc([N+](=O)[O-])ccc3n3c2cc(-c2ccccc2)[n+]3C)cc1,14,20,nt,26*,4,12,101*,48*
Cc1nc2scc(-c3ccco3)c2c(=O)n1/N=C/N(C)C,-4,3,10,43*,1,16,19,29*
N#Cc1ccc(S(=O)(=O)N2CCCc3nc(-c4ccc(Br)cc4)ccc32)cc1,nt,nt,nt,nt,nt,-2,nt,nt
CN(C)CCCN(C(=O)c1nc2ccccc2s1)c1nc2ccc(F)cc2s1,2,-2,nt,2,1,1,nt,nt
O=c1[nH][nH]c2c1[C@H](c1ccc(F)cc1)O[C@H](CCc1ccccc1)C2,-1,1,nt,27*,nt,3,15,36*
O=C(NCCNC(=O)c1ccccn1)c1ccc(-c2ccccc2)cc1,-10,-3,nt,3,2,4,nt,nt
CCN(CC)C(=O)C1=C(C)N(CCCN2CCCC2=O)C(=O)C(CC(=O)NC(c2ccccc2)c2ccccc2)C1 (configuration not stated),3,-5,nt,1,2,-2,nt,nt
Cc1ccc2nc(N(CCCN(C)C)C(=O)c3ccc(Br)s3)sc2c1,3,-1,7,30*,-7,7,13,2
CC(Nc1cccc2ccccc12)C(=O)N/N=C/c1ccc([N+](=O)[O-])cc1 (configuration not stated),9,-4,4,-3,7,6,nt,nt
Cc1ccccc1Cn1cc(CN2[C@H](Cc3ccccc3)COc3cc(Br)ccc3S2(=O)=O)nn1,nt,nt,nt,nt,nt,-4,nt,nt
CN1NC(=O)c2ccccc2NC1=S,nt,nt,nt,nt,nt,2,nt,nt
CCOc1cc(/C=C\c2[nH]c(=O)[nH]c(=O)c2[N+](=O)[O-])ccc1OC(C)CC (configuration not stated),nt,nt,6,nt,nt,4,nt,nt
C=CCc1cc(/C=C/c2nc(O)c([N+](=O)[O-])c(=O)[nH]2)cc(OC)c1O,-6,1,-2,27*,-11,7,42*,32*
c1ccc(Cc2cnc(N3CCN(Cc4ccc5c(c4)OCCO5)CC3)nc2)cc1,nt,nt,nt,nt,nt,-1,nt,nt
CC[n+]1ccc(/C=C/c2ccc(N(C)C)cc2)c2ccccc21,-4,-6,-3,28*,1,7,32*,33*
O=[N+]([O-])c1ccc(N/N=C/c2cccc(O)c2O)cc1,9,-16,nt,6,7,10,nt,nt
CCOC(=O)/C(=C\c1ccc(Cl)cc1)c1nc2sc(C)c(C)c2c(=O)[nH]1,6,13,7,46*,7,5,99*,77*
COc1ccccc1N/C=C1/Sc2cc(Cl)ccc2NC1=O,nt,nt,0,nt,nt,0,nt,nt
N#CC(C#N)=NNc1ccc2cn[nH]c2c1,-7,15,nt,48*,nt,3,55*,58*
O=C(c1cccnc1)N1CCN(Cc2cccc(Br)c2)CC1,-13,2,1,24*,-8,1,1,8
CC1C(=O)N(Cc2ccccc2F)c2ccccc2N1C(=O)c1c(F)cccc1F (configuration not stated),-2,35,nt,-1,-12,-6,nt,nt
CCN(CC)C(=S)SCC(=O)Nc1ccc(S(N)(=O)=O)cc1,-5,-4,-2,-3,9,-4,nt,nt
CN(C)C(=O)c1cccc(-c2cnc3c(NC=O)cc(-c4ccccc4Cl)cn23)c1,6,-2,nt,24*,nt,4,20,12
SMILES,NOD2 RIPK2 PPI,Granule exo inh,TLR4-MyD88 BLA,ABHD5-PLIN5 inh,TLR9-MyD88 block,PRMT1 FP inh,ABHD5-PLIN5 conf,HNF4 split-luc
O=C(c1cc(COc2ccc(F)cc2Cl)on1)N1CC2C[C@@H]3CC1C[C@H](C2)C3,4,-1,nt,-7,9,0,nt,nt
Cc1ccc(NC2C(=O)NC(=O)NC2=O)cc1,-6,1,nt,44*,11,8,10,15*
CN1C/C(=C/c2ccsc2)C(=O)/C(=C/c2ccsc2)C1,-8,27,-11,56*,-5,1,79*,66*
O=C1NC(=Nc2ccc(O)cc2)S/C1=C\C=C\c1ccco1,5,9,nt,33*,4,13,27*,45*
Cc1nc(NC(=O)/C=C/c2ccccc2)n[nH]1,5,1,-17,25*,1,0,42*,38*
O=C(c1cnc(Cl)c(Cl)c1)N1CCN(S(=O)(=O)c2cccs2)CC1,-6,-14,nt,0,-21,-4,nt,nt
C#CCOCCOCCOCCNc1nc(N2CCN(C(=O)CCCCCCCCCCNC(=O)Cn3cc(C[C@@H](C)O)nn3)CC2)nc(N2CCN(C(=O)CCCCCCCCCCNC(=O)[C@@H](CCC(=O)O)n3cc(CCCCCN)nn3)CC2)n1,2,7,nt,20,3,1,nt,nt
COC(=O)c1cc(=O)n(-c2ccccc2)c(=Nc2ccccc2)s1,-2,6,3,38*,-1,1,57*,39*
CCOC(=O)/C(=C/c1ccc(OC(F)F)cc1)C1=Nn2c(nnc2-c2ccc(Cl)cc2)SC1,-4,0,nt,42*,-1,2,101*,91*
Cc1[nH]c(=O)[nH]c(=O)c1S(=O)(=O)N1CCCCC1,4,-14,nt,29*,-4,-3,-2,16*
COc1ccc2ccccc2c1/C=N\NC(=O)c1ccc(C)s1,8,2,nt,-1,-3,2,nt,nt
CN(C)CCOc1ccc(/C(=C(/CCCl)c2ccccc2)c2ccccc2)cc1,-38,14,nt,46*,7,-1,75*,35*
CC1CCCCC1NC(=O)/C(C#N)=C/c1ccccc1F (configuration not stated),6,1,2,34*,-4,2,82*,78*
Cc1cc(C(F)(F)F)nn1Cc1ccc(C(=O)NCc2ccco2)o1,9,0,-10,23*,-7,18,29*,23*
O=C(O)c1cccc(Cn2c(Cl)c(/C=N/NC(=O)c3ccccc3)sc2=O)c1,-5,1,-3,-3,-14,7,nt,nt
N#Cc1ccc(Cn2ccc3ccc(-c4ccc5ccn(Cc6ccccc6)c5c4)cc32)cc1,nt,nt,nt,nt,nt,0,nt,nt
O=C(C=Cc1ccco1)c1ccc2ccccc2c1,2,-2,nt,37*,3,17,64*,54*
